# Data published in PubChem BioAssay.
# Test: probe aShh binding to arrayed compounds – biochemical, biotinylated probe, 635/667 nm fluorescence, primary screen (AID 1114);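 note: probe is biotin-labelled aShh protein from a stem cell growth factor screen; measures binding of labelled protein to compounds printed on the slide; score merges feature fluorescence at 667 nm with signal-to-noise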
# Conditions: small-molecule microarray, higher = more signal
row,SMILES,composite z-score
1,CCN(CC)c1ccc(N2CC=CC34O[C@@H]5C=CCOC(=O)[C@@H]5[C@H]3C(=O)N(CCO)[C@@H]4C2=O)cc1 (stereo partly specified),0.0756
2,CCOC(=O)C1=CC[C@@H](c2ccccc2)N(S(=O)(=O)C[Si](C)(C)C)[C@H]1c1ccccc1,-0.2
3,CN(C)CCCC[C@@H]1NC(=O)[C@@H]2C[C@H](C(=O)NCc3ccc(F)cc3)[C@H](c3ccc(O)cc3)N2C1=O,-0.138
4,C=CCOC(=O)[C@H]1[C@@H]2C(=O)O[C@@H](c3ccccc3)[C@@H](c3ccccc3)N2[C@@H](c2ccc(OCCOC(=O)[C@@H]3C[C@@H]4C(=O)N[C@@H](CC(C)C)C(=O)N4[C@@H]3c3ccc(O)cc3)cc2)[C@]12C(=O)Nc1ccc(I)cc12,-0.0553
5,COCCCNC(=O)[C@@H]1c2ccccc2C(=O)N(C2CCCCC2)[C@H]1c1ccc(CO)cc1,-0.0769
6,CN(C)CCCC[C@@H]1NC(=O)[C@H]2C[C@@H](C(=O)NCc3ccc(F)cc3)[C@@H](c3ccc(O)cc3)N2C1=O,0.365
7,COc1ccc(C#Cc2ccc3c(c2)[C@]2(C(=O)N3)[C@H](C(=O)Nc3nc4ccccc4s3)[C@H]3C(=O)O[C@H](c4ccccc4)[C@H](c4ccccc4)N3[C@@H]2c2ccc(OCCO)cc2)cc1,0.337
8,C=CCC(OC(C)=O)[C@@H]1[C@@H](N(Cc2ccc(-c3cccc(C(F)(F)F)c3)o2)C(=O)c2cccc3ccccc23)c2cc(OCCCO)ccc2N1C(=O)c1ccc2ccccc2n1 (stereo partly specified),0.227
9,C[N+](C)(C)CCCC[C@@H]1NC(=O)[C@H]2C[C@@H](C(=O)NCCCCCNC(=O)CS)[C@@H](c3ccc(O)cc3)N2C1=O,-0.0553
10,C=CCC(OC(C)=O)[C@@H]1[C@@H](N(Cc2cccc3ccccc23)C(=O)c2cccc3ccccc23)c2cc(OCCCO)ccc2N1C(=O)Cc1ccc2ccccc2c1 (stereo partly specified),-0.138
11,COc1ccc(C(O)C2C=CC3C(=O)N(C)C(=O)C3N2Nc2ccc([N+](=O)[O-])cc2[N+](=O)[O-])cc1OCc1ccccc1 (stereo unspecified),0.28
12,COCCOC(=O)N1C(=O)[C@@]2(c3cc(C#CCC(C(=O)OC)C(=O)OC)ccc31)[C@H](C(=O)N1CCc3cc(OC)c(OC)cc3C1)[C@H]1C(=O)O[C@H](c3ccccc3)[C@H](c3ccccc3)N1[C@@H]2c1ccc(O)cc1,0.0326
13,C=CCNC(=O)[C@@H]1[C@H]2C(=O)O[C@H](c3ccccc3)[C@H](c3ccccc3)N2[C@H](c2ccc(O)cc2)[C@@]12C(=O)Nc1ccc(C#CC3(O)CCCCCC3)cc12,0.488
14,COCCOC(=O)N1C(=O)[C@@]2(c3ccccc31)[C@H](C(=O)N1CCCCCCC1)[C@H]1C(=O)O[C@H](c3ccccc3)[C@H](c3ccccc3)N1[C@@H]2c1ccc(O)cc1,1.04
15,N#Cc1ccc(C(O)C2C=CC3C(=O)NC(=O)C3N2Nc2ccccn2)cc1 (stereo unspecified),0.151
16,CC(C)C[C@H]1NC(=O)[C@@]23C(=O)N[C@@H](Cc4ccccc4)C2[C@H](C)[C@@]2(C)O[C@H]2C3/C=C/C/C=C\CNC(=O)[C@@H]2CCCN2C1=O (stereo partly specified),0.111
17,CCCC[C@@H]1C[C@H]1[C@@H](NC(=O)Cc1ccccc1)c1ccc(Cl)cc1,1.47
18,NC(=O)N1C(=O)C2C(C1=O)C1C=C(CCCO)C2C(c2ccc(CN3CCCC3)cc2)N1Cc1cccc(OC(F)(F)F)c1 (stereo unspecified),0.296
19,CCOC(=O)C[C@H]1[C@H](OC(=O)c2ccc(C(=O)c3ccccc3)cc2)[C@@H](NC(=O)c2ccc3ccccc3c2)c2cc(OCCCO)ccc2N1C(=O)c1ccc2ccccc2n1,-0.191
20,O=C1NC(=O)C2C1C=CC(C(O)c1ccc(F)cc1)N2Nc1ccccn1 (stereo unspecified),0.0684
21,COc1ccc([Si](C)(C)[C@H]2[C@H](CC(=O)N3Cc4ccccc4C[C@H]3CO)O[C@@]3(C(=O)N(Cc4cccc(N5C(=O)c6cccc7cccc5c67)c4)c4ccccc43)[C@@H]2C)cc1,-0.0778
22,COC(=O)[C@@]1(Cc2ccccc2)[C@@H]2[C@@H](CC(=O)[C@H]2CC(=O)C(=O)N(C)C)CN1C(=O)c1ccccc1,-0.0322
23,COC(=O)[C@]1(CO)N=C(c2ccc(OCCCO)cc2)O[C@@H]1c1ccccc1CN=[N+]=[N-],0.0611
24,CC(C)CNC(=O)[C@@H]1c2ccccc2C(=O)N(C(C)C)[C@H]1c1ccc(CO)cc1,-0.2
25,Cc1c(NC(=O)/C(C#N)=C/c2ccc(Cl)cc2)c(=O)n(-c2ccccc2)n1C,-0.0503
26,O=C1c2ccccc2[C@](Cc2ccccc2I)(C(=O)O)[C@H](c2ccc(CO)cc2)N1Cc1ccccc1,-0.26
